# Experimental data taken from PubChem BioAssay (NCATS).
# Results filed as inconclusive are left out. Entries that show only a call come without a potency. Calls of active or inactive are those of the source. Calls follow the shape of the dose curve; as a rule, active = well fitted cell-killing curve with a large enough effect; inconclusive = small, poorly fitted or top-dose-only effect; inactive = flat fitted curve, though single readings scatter.
# Experiment: qHTS of pediatric cancer cell lines to identify multiple opportunities for drug repurposing: Primary screen for Rh18 cells (AID 1347102); also: nearly all actives have a fitted effect of over 65% in size
# Settings: Rh18 rhabdomyosarcoma viability, CellTiter-Glo luminescence, 48 h; series mostly up to 46 µM
# Procedure, shortened: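 Cells (500-1,000/well) in growth media were settled 5 h at 37 degrees C, then given compounds for 48 h. Viability was read as CellTiter-Glo luminescence. Primary runs used MIPE at 11 points (0.78 nM-46 µM) and NPC at 8 points (0.59 nM-46 µM); follow-ups used 11 points.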
# Potency is read from the fitted curve at half-maximal effect.
row,SMILES,Potency
1,Cc1nc2ccccc2c(=O)n1-c1ccccc1Cl,inactive
2,c1ccc2nc(N3CCNCC3)ccc2c1,inactive
3,Nc1ccc(Cl)cc1C(=O)c1ccccc1F,inactive
4,C[C@@H]1CC[C@H]2[C@@H](C)C(=O)O[C@@H]3O[C@@]4(C)CC[C@@H]1[C@]32OO4,inactive
5,CN1CCC(N(Cc2ccccc2)c2ccccc2)CC1,inactive
6,C[C@]12C=CC(=O)C=C1CC[C@@H]1[C@@H]2CC[C@@]2(C)[C@H]1CC[C@]2(C)O,inactive
7,C[C@]12CC[C@H]3[C@@H](CCC4=CC(=O)CC[C@@H]43)[C@@H]1CC[C@@H]2O,inactive
8,CCO[C@H]1O[C@@H]2OC3(C)CC[C@H]4[C@H](C)CC[C@@H]([C@H]1C)[C@@]24OO3,inactive
9,CC(CC(C#N)(c1ccccc1)c1ccccc1)N(C)C (stereo unspecified),inactive
10,CC[C@H]1C[C@@H]2C[C@H]3c4[nH]c5ccc(OC)cc5c4CCN(C2)[C@@H]13,inactive
11,C=CCN1CC[C@]23CCCC[C@H]2[C@H]1Cc1ccc(O)cc13,inactive
12,CCS(=O)(=O)C(C)(C)S(=O)(=O)CC,inactive
13,C[N+]1(C)[C@@H]2CC[C@H]1CC(OC(=O)C(CO)c1ccccc1)C2 (stereo partly specified),inactive
14,CC[C@H]1C[C@H]2[C@@H]3CCC4=CC(=O)CC[C@@H]4[C@H]3CC[C@]2(C)[C@H]1O,inactive
15,CCC(=O)OC1(c2ccccc2)CCN(C)CC1,inactive
16,O=C(O)CCCCCCNC1c2ccccc2CCc2ccccc21,inactive

row,SMILES,Potency
1,CCC(=O)O[C@H]1CC[C@H]2[C@@H]3CCC4=CC(=O)CC[C@]4(C)[C@H]3CC[C@]12C,inactive
2,CN(C)C(=S)SSC(=S)N(C)C,150 nM (active)
3,O=C(N[C@@H]1N=C(c2ccccc2F)c2cccc3c2N(CC3)C1=O)c1cc2ccccc2[nH]1,inactive
4,Cc1ncc2n1-c1ccc(Cl)cc1C(c1ccccc1F)=NC2,inactive
5,C[C@]12CC[C@H]3[C@@H](CCC4=CC(=O)CC[C@@]43C)[C@@H]1CC[C@@H]2C(=O)O,inactive
6,C[C@H](N)[C@H](O)c1ccc(O)c(O)c1,inactive
7,O=C(CCl)c1ccc(Cl)cc1Cl,inactive
8,O=C(CCCCl)c1ccc(F)cc1,inactive
9,CCCCCCCCC(=O)NCc1ccc(O)c(OC)c1,inactive
10,O=C(NC(=O)c1c(F)cccc1F)Nc1cc(Cl)c(OC(F)(F)C(F)C(F)(F)F)cc1Cl (stereo unspecified),inactive
11,Nc1ccc(N)cc1,inactive
12,CCOC(=O)NC(O)C(Cl)(Cl)Cl (stereo unspecified),inactive
13,N#Cc1nn(-c2c(Cl)cc(C(F)(F)F)cc2Cl)c(N)c1S(=O)C(F)(F)F (stereo unspecified),inactive
14,CC(Cc1ccccc1)NCc1ccccc1Cl (stereo unspecified),inactive
15,C[C@]12Cc3nonc3C[C@@H]1CC[C@@H]1[C@@H]2CC[C@@]2(C)[C@H]1CC[C@]2(C)O,inactive
